Screening results: PubChem, National Center for Advancing Translational Sciences (NCATS)
ATXN2 expr inh: Primary qHTS for Inhibitors of ATXN expression; HEK-293 ATXN2-luciferase reporter, luminescence, 24 h; Potency, µM (doses to about 57 µM), actives largely listed as inhibitors; 360,000 compounds, 0.72% hits; AID 1745845, 2022; note: nearly all actives have a fitted effect of over 55% in size
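ATXN2-luciferase reporter cells (luciferase flanked by upstream and downstream ATXN2 gene portions) were treated 24 h at 37 °C with compounds at up to 57 uM. SteadyGlo luminescence gave expression; GF-AFC fluorescence gave viability.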
MCF10A rerep: A quantitative high throughput screen for small molecules that induce DNA re-replication in MCF 10a normal breast cells | Potency, µM (highest dose often 46.1 µM), most hits filed as activators | 350,000 compounds, 2.9% hits | MCF 10A DNA re-replication, Hoechst nuclear intensity, 48 h; note: nearly all actives have a fitted effect of over 50% in size
SW480 rerep: A quantitative high throughput screen for small molecules that induce DNA re-replication in SW480 colon adenocarcinoma cells; SW480 DNA re-replication, Hoechst DNA content imaging, 48 h; Potency, µM (highest dose often 46.1 µM), hits mostly activators; 340,000 compounds, 1.8% hits; AID 624297, 2012; note: nearly all actives have a fitted effect of over 55% in size
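Image-based read-out: total Hoechst fluorescence of nuclei (405 nm excitation, 500-530 nm emission), with hits raising the fraction of high-intensity nuclei. SW480 colon cells incubated 48 hr with compounds at 37 C.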
ATXN viability: Viability Counterscreen for Primary qHTS for Inhibitors of ATXN expression; S2 cells (HEK-293 line with an ATXN2-luciferase reporter) viability, CellTiter-Fluor protease fluorescence, 24 h; Potency, µM (titrated, usually from 56.7 µM), hits mostly cytotoxic; AID 651635, 2014; 400,000 compounds, 0.49% hits; note: nearly all actives have a fitted effect of over 40% in size
IL-1B inflam inh: qHTS for Inhibitors of Inflammasome Signaling: IL-1-beta AlphaLISA Primary Screen; 360,000 compounds, 4.7% hits; THP-1 LPS/ATP IL-1B secretion, AlphaLISA, 16 h; stronger effect = lower value; AID 743279, 2014; activity change, % at 57.5 µM; in the data active = activity change below about -50%; inconclusive = mostly about -30% to -49%
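THP-1 cells pretreated 1 hr with compounds (up to 57.5 uM final), then stimulated with LPS (250 ng/mL final) plus ATP (1.25 mM final); secreted IL-1B measured by AlphaLISA after 16 hr, decreased signal indicating inhibition.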
PINK1 modulator: A Quantitative High throughput Screen to Identify Chemical Modulators of PINK1 Expression. PINK1 immunofluorescence, high-content cytometry, 24 h. Potency, µM (titrated, usually from 76.6 µM), actives largely listed as activators. 410,000 compounds, 0.2% hits. AID 624263, 2012; active = well fitted activation curve with a large enough effect; inconclusive = small, poorly fitted or top-dose-only effect; cell line not stated here; note: nearly all actives have a fitted effect of over 65% in size
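PINK1 protein level read as immunofluorescence by microplate cytometer in a fixed, stained stable cell line after 24 h exposure to five compound concentrations, with CCCP as control.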
Hits are given with their value; [ ] = another dose, or the depositor's remark. Rows were chosen to be rich in hits. Some 7.1% of all compounds tested hit in one or more screens of this group. Unless noted, calls come from the whole dose curve; as a rule, active = well fitted curve in the direction sought with a large enough effect; inconclusive = small, poorly fitted or top-dose-only effect, or another doubt; inactive = no such curve, though single readings can be large; an effect the other way counts as inactive or inconclusive.

COc1cccc(C2(CC(=O)N3CCN(c4ccccc4O)CC3)CC(=O)N(C3CCCC3)C2=O)c1 (centres undefined) was read as ATXN viability inactive and PINK1 modulator inactive.
For O=C(NNC(=O)c1ccccc1O)c1ccc(Br)cc1 the results were ATXN2 expr inh inactive, MCF10A rerep inactive, SW480 rerep 2.9µM, ATXN viability inactive, IL-1B inflam inh inactive and PINK1 modulator inactive.
CCCN(CCC)CC(O)CN1C(=O)N(CN2C(=O)N(CC(O)CN(CCC)CCC)C(=O)C2(C)C)C(C)(C)C1=O (centres undefined) was read as ATXN2 expr inh inactive, MCF10A rerep inactive, SW480 rerep inactive, ATXN viability inconclusive, IL-1B inflam inh -65 and PINK1 modulator inactive.
O=C(CN1C(=O)CC(c2ccccc2)=Nc2ccccc21)Nc1ccc(Br)cc1 was read as ATXN2 expr inh inactive, ATXN viability inactive and PINK1 modulator inactive.
`Cc1cccc(CCn2c(=O)c3ccccc3n(Cc3cccc(F)c3)c2=O)c1` gave ATXN2 expr inh inactive, ATXN viability inactive and PINK1 modulator inactive.
CC(C)C(=O)Nc1cccc(COc2ccc(CN(CCc3ccccc3)C(=O)OC(C)(C)C)cc2)c1 was read as ATXN2 expr inh inactive, MCF10A rerep inconclusive, SW480 rerep inconclusive, ATXN viability inactive, IL-1B inflam inh inactive and PINK1 modulator inactive.
For COc1ccc(C(CNC(=O)CCNS(=O)(=O)c2ccc(Br)cc2)N2CCCC2)cc1 (centres undefined) the results were ATXN2 expr inh inactive, MCF10A rerep inactive, SW480 rerep inactive, ATXN viability inactive, IL-1B inflam inh inactive and PINK1 modulator inactive.
`COc1ccc2nc(NC(=O)CCc3cc(OC)c(OC)c(OC)c3)sc2c1` gave ATXN2 expr inh inactive, MCF10A rerep inactive, SW480 rerep inactive, ATXN viability inactive, IL-1B inflam inh -62.7 and PINK1 modulator inactive.
Cc1ccc(O)c(NC(=S)NC(=O)c2ccccc2Cl)c1 was read as ATXN2 expr inh inactive, MCF10A rerep inconclusive, SW480 rerep inactive, ATXN viability inactive, IL-1B inflam inh -58.1 and PINK1 modulator inactive.
`O=C(c1cccs1)N1CCN=C1SCc1ccc(Cl)cc1` gave ATXN2 expr inh inactive, MCF10A rerep inactive, SW480 rerep inactive, ATXN viability inactive, IL-1B inflam inh inactive and PINK1 modulator inactive.
Screening C=CCNC(=O)COc1ccc(S(=O)(=O)NC2CCCCC2)cc1 returned ATXN2 expr inh inactive, MCF10A rerep 10µM, SW480 rerep 15µM, ATXN viability inactive, IL-1B inflam inh inactive and PINK1 modulator inactive.
`CC1(C)C(N(O)C(=O)Nc2ccc(Cl)cc2)N(c2ccc(Cl)cc2)C(=O)N1CC(=O)NN` (centres undefined) gave ATXN2 expr inh inactive, MCF10A rerep inconclusive, SW480 rerep inactive, ATXN viability inactive and IL-1B inflam inh -53.2.
Screening Oc1ccc(Nc2nc(NCC3CCCO3)c3ccccc3n2)cc1 (centres undefined) returned ATXN2 expr inh inactive, MCF10A rerep inconclusive, SW480 rerep inactive, ATXN viability inconclusive, IL-1B inflam inh -96 and PINK1 modulator inactive.
For Cc1cccc2cc(/C=N/Nc3ccc(C(=O)O)cc3)c(Cl)nc12 the results were MCF10A rerep 3.7µM, SW480 rerep inactive, ATXN viability inactive, IL-1B inflam inh inactive and PINK1 modulator inactive.
`COc1ccccc1C1(O)CCN(CC(=O)Nc2nc(-c3ccccc3)cs2)CC1` gave ATXN2 expr inh inactive, MCF10A rerep inactive, SW480 rerep inactive, ATXN viability inactive, IL-1B inflam inh -62 and PINK1 modulator inactive.
Screening Cc1nc2ccc(S(=O)(=O)N(CC(=O)Nc3cccc(C)c3C)Cc3ccccc3)cc2s1 returned ATXN2 expr inh inactive, ATXN viability inactive and PINK1 modulator inactive.
O=C1CC[C@@H]2C[C@@]3(C[C@@H]4CCN1[C@H]24)Nc1cc([N+](=O)[O-])ccc1NC3=NCc1ccccc1 was read as ATXN2 expr inh inactive, MCF10A rerep inconclusive, SW480 rerep inactive, ATXN viability inactive, IL-1B inflam inh inactive and PINK1 modulator inactive.
`COc1ccccc1C(=O)Nc1cccc(C(=O)OCc2cc(=O)n3cc(C)sc3n2)c1` gave PINK1 modulator inactive.
Cc1c(-c2nsc(NC(=O)c3cccs3)n2)nnn1-c1ccc(Br)cc1 was read as ATXN2 expr inh inconclusive, ATXN viability 31.6µM and PINK1 modulator inactive.
COc1ccc(CCNCC(O)COc2ccc(OC)cc2C(C)(C)C)cc1 (centres undefined) was read as ATXN2 expr inh inactive, MCF10A rerep inconclusive, SW480 rerep 23µM, ATXN viability inconclusive, IL-1B inflam inh -97 and PINK1 modulator inactive.
For COc1ccc2c(c1)c1nnc(SC)nc1n2Cc1ccccc1 the results were PINK1 modulator inactive.
`CC(=O)Nc1ccc(NC2=C/C(=N/S(=O)(=O)c3cccs3)c3ccccc3C2=O)cc1` gave ATXN2 expr inh 15.8µM, MCF10A rerep 8.2µM, SW480 rerep 4.11µM, ATXN viability 10µM, IL-1B inflam inh -95.2 and PINK1 modulator inactive.
Cc1cccc2c(N)c3c(nc12)CCCC3 (tested in a mixture with another compound) was read as ATXN2 expr inh inconclusive, MCF10A rerep inconclusive, SW480 rerep inconclusive, ATXN viability inconclusive, IL-1B inflam inh inactive and PINK1 modulator inactive.
For CC(C)N(C(=O)[C@H]1CC(CC(=O)NCC23CC4CC(CC(C4)C2)C3)C(=O)N2CCc3c([nH]c4ccccc34)[C@]12C)C(C)C (some centres undefined) the results were ATXN2 expr inh inconclusive, MCF10A rerep inactive, SW480 rerep inconclusive, ATXN viability inconclusive, IL-1B inflam inh -55 and PINK1 modulator inactive.
For CCO[C@H]1OC(C(=O)NCc2ccccc2)=C[C@@H](c2ccc(Br)cc2)[C@@H]1CCCO the results were ATXN2 expr inh inactive, MCF10A rerep inactive, SW480 rerep inactive, ATXN viability inconclusive, IL-1B inflam inh inactive and PINK1 modulator inactive.
Screening N#C/C(=C\c1ccc([N+](=O)[O-])o1)C(=O)Nc1ccc(F)cc1 returned ATXN2 expr inh inconclusive, MCF10A rerep inconclusive, SW480 rerep inconclusive, ATXN viability inactive, IL-1B inflam inh -90 and PINK1 modulator inactive.
COc1ccc(CCN2C(=O)NC(NC(C)=O)(C(F)(F)F)C2=O)cc1OC (centres undefined) was read as ATXN2 expr inh inactive, MCF10A rerep inactive, SW480 rerep inactive, ATXN viability inactive, IL-1B inflam inh inactive and PINK1 modulator inactive.
For CC(C)c1nn(-c2c(Cl)cccc2Cl)c2nc(Cc3ccc(OCCO)cc3)[nH]c(=O)c12 the results were ATXN2 expr inh 0.034µM.
CS(=O)(=O)c1ccc(Sc2nc3ccccc3[nH]2)c([N+](=O)[O-])c1 was read as ATXN2 expr inh inactive, MCF10A rerep inactive[0.0737 µM], SW480 rerep inactive, ATXN viability inactive, IL-1B inflam inh inconclusive and PINK1 modulator inactive.
